Test results: PubChem BioAssay AID841 (Emory University Molecular Libraries Screening Center, 2007)
Out of some 140,000 compounds screened, about 2,100 (1.5%) were called active. No stated cut-off is given here; in the data, active means protection mostly above about 24% (no sharp cut-off); inactive means mostly below about 26%. This excerpt belongs to a sample that is enriched for actives.

Assay: blockers of measles virus-induced cell death – single point, MLSMR library, absorbance, measles RdRp inhibitor project, primary screen (AID 841)
Conditions: Measles virus-infected cells, CPE protection, at 4 µM, active compounds read high
With `COc1ccc(-n2c(C)nc3c(cnn3-c3ccccc3)c2=O)cc1` the protection (pct of control) was 1.2% (inactive).
For `O=C(Nc1ccc2c(c1)OCCO2)C1CCCN(c2ncccn2)C1` (configuration not stated), the protection (pct of control) was 7.15% (inactive).
In the case of `Cc1cc(C)cc(OCC(=O)NNC(=O)CCN2C(=O)c3ccccc3C2=O)c1`, the protection (pct of control) is reported as 9.19% (inactive).
With `COc1ccc(S(=O)(=O)Nc2ccc(F)cc2)c(C)c1C` the protection (pct of control) was 62% (active).
For `COc1ccc(NC(=O)COC(=O)c2ccc(NS(=O)(=O)/C=C/c3ccccc3)cc2)cc1`, the protection (pct of control) was 6.22% (inactive).
For `COc1ccc(NC(=O)CN2C(=O)C(c3ccccc3)=NC23CCCCCC3)cc1OC`, the protection (pct of control) was 12% (inactive).
In the case of `COc1ccc(NC(=O)CSc2nnc(-c3cccs3)n2Cc2ccco2)cc1OC`, the protection (pct of control) is reported as 5.61% (inactive).
In the case of `COC(=O)c1sc(NC(=O)c2csc3c2CCCC3)nc1C`, the protection (pct of control) is reported as 49.9% (active).
For `CCOC(=O)c1c(C)[nH]c(=S)c(C#N)c1-c1ccccc1`, the protection (pct of control) was 1.99% (inactive).
For `CCOc1ccc(S(=O)(=O)n2ccnc2)c2ccccc12`, the protection (pct of control) was 40.7% (active).
For `COCCCNC(=S)NC(=O)c1ccccc1`, the protection (pct of control) was 11.7% (inactive).
In the case of `COc1ccc(-c2csc3ncnc(Oc4ccc5c(C)cc(=O)oc5c4)c23)cc1`, the protection (pct of control) is reported as 6.48% (inactive).
For `COCc1c(C(=O)N/N=C/C2CC=CCC2)nnn1-c1nonc1N` (configuration not stated), the protection (pct of control) was 5.58% (inactive).
In the case of `Cc1ccnc(N2CCC(C(=O)NC3CCCCCC3)CC2)n1`, the protection (pct of control) is reported as 6.88% (inactive).
For `COc1ccc(Oc2c(Cl)cnn(-c3ccccc3)c2=O)cc1`, the protection (pct of control) was 42.2% (active).
For `COc1ccc(C2CC(c3ccccc3)=NN2C(=O)c2ccc(Cl)c([N+](=O)[O-])c2)cc1` (configuration not stated), the protection (pct of control) was 5.64% (inactive).
For `O=S(=O)(/N=C(/Nc1ccccc1)c1ccccc1)c1cccs1`, the protection (pct of control) was 4.51% (inactive).
For `CCOc1cc(C(=O)Nc2ncccn2)cc(OCC)c1OCC`, the protection (pct of control) was 2.67% (inactive).
For `Cc1nn(Cc2ccc(Cl)cc2)c(Cl)c1/C=N/NC(=O)c1cccnc1`, the protection (pct of control) was 11.1% (inactive).
With `Cc1nn(-c2ccccc2)c(Cl)c1/C=C/C(=O)c1ccc(O)cc1` the protection (pct of control) was 21.9% (inactive).
For `COc1ccc(-c2csc(NC(=O)COC(=O)c3ccc(Br)o3)n2)cc1`, the protection (pct of control) was 7.27% (inactive).
For `CCOC(=O)CNC(=O)CSc1nnnn1-c1cc(C)ccc1C`, the protection (pct of control) was 4.67% (inactive).
For `CCOc1ccc(Nc2nc(Cc3nnc(SCC(=O)c4ccc(C)cc4)o3)cs2)cc1`, the protection (pct of control) was 31.3% (active).
With `OC(COc1ccccc1)Cn1cc(Br)cn1` (configuration not stated) the protection (pct of control) was 17.3% (inactive).
For `CCN(CC)S(=O)(=O)c1cc([N+](=O)[O-])ccc1N=Nc1c(O)n(C)c2ccccc12`, the protection (pct of control) was 4.65% (inactive).
With `CN(C)CCOC(=O)C(c1ccccc1)C1(O)CCCC1` (configuration not stated) the protection (pct of control) was 2.07% (inactive).
With `CSc1ccc(/C=C/C(=O)NC23CC4CC(CC(C4)C2)C3)cc1` the protection (pct of control) was 2.59% (inactive).
With `O=C(COc1ccc2oc3c(c2c1)CCCC3)Nc1ccccn1` the protection (pct of control) was 9.54% (inactive).
In the case of `Cc1c(C(=O)NCCN2C(=O)S/C(=C\c3cccs3)C2=O)cccc1[N+](=O)[O-]`, the protection (pct of control) is reported as 19.9% (inactive).
With `O=C(/C=C/c1ccc(F)cc1)Nc1cccc(S(=O)(=O)Nc2cccc(C(F)(F)F)c2)c1` the protection (pct of control) was 9.17% (inactive).
With `Cn1ncc2c(NNC(=O)Cc3cccc4ccccc34)ncnc21` the protection (pct of control) was 26.4% (active).
With `CCOC(=O)c1c(C)n(C)c2ccc(OC)c(NS(=O)(=O)CC)c12` the protection (pct of control) was 7.46% (inactive).
In the case of `Cc1cc(-c2ccc(/C=N/n3cnnc3)o2)c([N+](=O)[O-])cc1C`, the protection (pct of control) is reported as 28.4% (inactive).
In the case of `CNC(=S)N1CCN(c2ccccn2)CC1`, the protection (pct of control) is reported as 3.85% (inactive).
In the case of `COc1ccc(Br)cc1C(=O)NC(=S)Nc1cc(-c2nc3ccccc3[nH]2)ccc1C`, the protection (pct of control) is reported as 3.52% (inactive).
For `CCCCn1c(=O)c(CCC(=O)OCC(=O)Nc2ccc(C)c(Cl)c2)nc2ccccc21`, the protection (pct of control) was 23.4% (inactive).
For `CCC(=O)Nc1cccc(NC(=O)c2cccnc2)c1`, the protection (pct of control) was 5.87% (inactive).
With `COc1cc(-c2cc(C(=O)OCC(=O)Nc3ccc4c(c3)OCO4)c3ccccc3n2)cc(OC)c1OC` the protection (pct of control) was 4.84% (inactive).
In the case of `Cc1nn(Cc2ccc(F)cc2)c(C)c1NC(=O)c1cccnc1Cl`, the protection (pct of control) is reported as 10.5% (inactive).
In the case of `CCCc1cc(=O)[nH]c(SCc2cc(=O)oc3c(C)c(C)ccc23)n1`, the protection (pct of control) is reported as 29.1% (inactive).
With `O=C(Nc1cccc(S(=O)(=O)N2CCCCC2)c1)c1ccc2c(c1)OCO2` the protection (pct of control) was 8.22% (inactive).
In the case of `CCCCc1cc2c(s1)CCCC/C2=N/O`, the protection (pct of control) is reported as 5.03% (inactive).
In the case of `COC(=O)Cc1ccc(N(Cc2ccccc2F)S(=O)(=O)c2ccc(Br)cc2)cc1`, the protection (pct of control) is reported as 18.5% (inactive).
For `CC(=O)Nc1ccc(S(=O)(=O)NC2(C(F)(F)F)C(=O)Nc3c2c(=O)[nH]c(=O)n3Cc2ccccc2)cc1` (configuration not stated), the protection (pct of control) was 10.5% (inactive).
With `O=c1cc(CSc2ccc(Cl)cc2)nc(N2CCOCC2)[nH]1` the protection (pct of control) was 15.7% (inactive).
For `CCN(CC)S(=O)(=O)c1ccc(C)c(NC(=O)COc2ccc(Br)cc2Cl)c1`, the protection (pct of control) was 52.8% (active).
For `COC(=O)c1ccc(C(=O)OC)c(NC(=S)N2CCN(c3ccc(F)cc3)CC2)c1`, the protection (pct of control) was 54.6% (active).
In the case of `Cc1cccc(Cn2c(SCCO)nc3c2c(=O)n(C)c(=O)n3C)c1`, the protection (pct of control) is reported as 38.3% (active).
For `CCCCCCCCCOC1OC(CO)C(O)C(O)C1NC(C)=O` (configuration not stated), the protection (pct of control) was 19.9% (inactive).
In the case of `CO/N=C(\N)c1ccc([N+](=O)[O-])cc1`, the protection (pct of control) is reported as 2.5% (inactive).
For `Cc1ccc2nc(SCc3cn4c(C)cc(C)nc4n3)[nH]c2c1`, the protection (pct of control) was 15.7% (inactive).
With `Cc1ccc(-c2nc(C)sc2CC(=O)OCC(=O)Nc2c(F)cccc2F)cc1` the protection (pct of control) was 4.46% (inactive).
For `CCOc1ccc(-c2n[nH]c(=S)n2/N=C/c2cc3c(cc2[N+](=O)[O-])OCO3)cc1`, the protection (pct of control) was 2.01% (inactive).
With `COc1cc(C2C(N3C(=O)c4ccccc4C3=O)C(=O)N2c2ccc(C)c(C)c2)cc(OC)c1OC` (configuration not stated) the protection (pct of control) was 9.11% (inactive).
With `COc1ccc(F)cc1S(=O)(=O)Nc1ccc2c(c1)OCO2` the protection (pct of control) was 5.59% (inactive).
With `CCOC(=O)c1c(-c2ccc(C)cc2C)csc1NC(=O)CSc1nnnn1C` the protection (pct of control) was 37% (active).
For `Cc1ccc(C)c(NC(=O)CSc2nc3c(oc4ccccc43)c(=O)n2-c2ccccc2)c1`, the protection (pct of control) was 11.7% (inactive).
With `CCOc1cc(C(=O)Nc2c(C)ccc3nsnc23)cc(OCC)c1OCC` the protection (pct of control) was 37.8% (active).
In the case of `Cc1cccc(CSc2nnc(Cn3c(=O)sc4ccccc43)n2C)c1`, the protection (pct of control) is reported as 11.3% (inactive).
With `Cc1ccc(N/C=C/C(=O)c2ccccc2)cc1C` the protection (pct of control) was 11.4% (inactive).
With `CCOc1ccccc1C1C(C(=O)OC)=CN(C)C=C1C(=O)OC` the protection (pct of control) was 48.9% (active).
With `COc1ccc(Cl)cc1NC(=O)[C@@H]1CCCN1C(=O)c1cccs1` the protection (pct of control) was 6.26% (inactive).
In the case of `CCc1cccc(CC)c1NC(=O)COc1ccccc1C(=O)c1cc(C#N)c(=O)n(C2CCCCC2)c1`, the protection (pct of control) is reported as 11.3% (inactive).
With `CCOC(=O)N1CCN(CC(=O)c2c(C)[nH]c3ccccc23)CC1` the protection (pct of control) was 5.34% (inactive).
In the case of `O=C(COC(=O)c1ccccc1)Nc1ccccc1Sc1ccccc1`, the protection (pct of control) is reported as 6.19% (inactive).
In the case of `C/C(=N/NC(=S)Nc1ccccc1)c1ccc2c(c1)OCO2`, the protection (pct of control) is reported as 20.8% (inactive).
For `COc1ccc(C(=O)ON=C2c3ccccc3-c3ccccc32)cc1OC`, the protection (pct of control) was 9.81% (inactive).
In the case of `Cc1cccc(-n2c(N)cc(=O)nc2SC(C)C(=O)NC2CCCCC2)c1` (configuration not stated), the protection (pct of control) is reported as 20.2% (inactive).
In the case of `CCOc1ccc(N2C(=O)/C(=C/c3ccc(C)o3)N(C)C2=S)cc1`, the protection (pct of control) is reported as 19.4% (inactive).
For `COc1cc2c(cc1/C=C1/NC(=O)N(c3ccccc3)C1=O)OCO2`, the protection (pct of control) was 22.7% (inactive).
With `CCC(C)NCCOCCOc1ccc(Br)cc1C` (configuration not stated) the protection (pct of control) was 5.1% (inactive).
With `CCOC(=O)c1c(NC(=O)Cn2nc(C(F)(F)F)cc2C)sc2c1CCC2` the protection (pct of control) was 20.5% (inactive).
In the case of `Cc1cc(NS(=O)(=O)c2ccc(NC(=S)NC(=O)c3ccc(F)cc3Cl)cc2)no1`, the protection (pct of control) is reported as 9.68% (inactive).
In the case of `Cc1ccc(-c2csc(NC(=O)Cc3cccs3)n2)cc1C`, the protection (pct of control) is reported as 42.2% (active).
In the case of `CC1(C)CC(=O)C2=C(C1)Nc1cc(C(=O)c3ccccc3)ccc1NC2c1ccccn1` (configuration not stated), the protection (pct of control) is reported as 2.11% (inactive).
In the case of `CC1(C)C(C=C(Cl)Cl)C1C(=O)N(Cc1ccc(Cl)cc1)C1CCS(=O)(=O)C1` (configuration not stated), the protection (pct of control) is reported as 9.24% (inactive).
In the case of `COC(=O)C(C)Sc1nc2c(c(=O)n(C)c(=O)n2C)n1Cc1cccc(C)c1` (configuration not stated), the protection (pct of control) is reported as 13.3% (inactive).
For `COc1cc(OC)cc(C(=O)Nc2ncc3c(n2)CC(C)(C)CC3=O)c1`, the protection (pct of control) was 9.7% (inactive).
In the case of `CS(=O)(=O)c1ccc2nc(NC(=O)C3CCCCC3)sc2c1`, the protection (pct of control) is reported as 38.1% (active).
In the case of `O=C(/C=C/c1cccc([N+](=O)[O-])c1)NCCSCc1ccco1`, the protection (pct of control) is reported as 4% (inactive).
For `CCOc1ccc(S(=O)(=O)N2CCCCCC2)c2ccccc12`, the protection (pct of control) was 3.16% (inactive).
With `O=C(CSc1ccc(C(F)(F)F)cc1[N+](=O)[O-])NCCOc1ccccc1` the protection (pct of control) was 16.6% (inactive).
For `O=C(/C=C/c1cnc2ccccc2n1)NC1CCCCCC1`, the protection (pct of control) was 9.7% (inactive).
In the case of `COc1cc(/C=N\NC(=O)c2nonc2N)c(OC)cc1Br`, the protection (pct of control) is reported as 4.84% (inactive).
For `CN(C)/N=C/c1cc(Cl)cc([N+](=O)[O-])c1O`, the protection (pct of control) was 21.7% (inactive).
With `CN(C)c1ccc(/C=N/NC(=O)c2ccc(Cn3cc(Br)cn3)o2)cc1` the protection (pct of control) was 28.3% (active).
For `CCc1cccc(NC(=O)CCC(=O)O)c1`, the protection (pct of control) was 4.18% (inactive).
For `C/C(=N/NC(=O)c1ccc(Br)o1)c1ccc(C)o1`, the protection (pct of control) was 13% (inactive).
For `CC(=O)NNC1=Nc2ccccc2N(C)C(C)C1` (configuration not stated), the protection (pct of control) was 14.9% (inactive).
With `CCc1cc(-c2n[nH]c(=S)n2CC(C)C)cs1` the protection (pct of control) was 1.82% (inactive).
In the case of `Cc1ccc2nsnc2c1NC(=O)c1ccccc1[N+](=O)[O-]`, the protection (pct of control) is reported as 5.19% (inactive).
For `O=C(/C=C/c1ccc2c(c1)OCO2)NCc1ccc(F)cc1`, the protection (pct of control) was 5.86% (inactive).
With `CC(=O)COc1ccc2c(-c3ccccc3)cc(=O)oc2c1` the protection (pct of control) was 68.7% (active).
In the case of `C=CCn1c2ccccc2c2nnc(SCc3[nH]c(=O)[nH]c3C(=O)CCCCC(=O)OCC)nc21`, the protection (pct of control) is reported as 14.8% (inactive).
With `CCNc1ccc(C(=O)OCC(=O)N2c3ccccc3NC(=O)C2(C)C)cc1[N+](=O)[O-]` the protection (pct of control) was 5.03% (inactive).
For `Cc1ccc(-c2nc3c(cnn3-c3ccccc3)c(=O)o2)cc1`, the protection (pct of control) was 8.52% (inactive).
In the case of `OC(CN=c1sc2ccccc2n1CC(O)COc1ccccc1)COc1ccccc1` (configuration not stated), the protection (pct of control) is reported as 44.8% (active).
